Laboratory results published in PubChem BioAssay (EPA / NIEHS).
Results filed as inconclusive are left out. Calls of active or inactive are those of the source. The calls were made as follows, unless noted: active = hit-call score of the fitted dose curve at least 0.9, where 1 is the maximum; inactive = score below 0.9.

Key:
[1] = target: Nuclear receptor subfamily 1 group I member 2 (Homo sapiens) (UniProt O75469); test: NVS_NR_hPXR: NovaScreen (NVS) Nuclear Receptor Binding Assay for human Pregnane X Receptor (PXR) (AID 2283365; active = hit-call score of the fitted dose curve at least 0.9, where 1 is the maximum;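 also: a drop in FRET signal versus DMSO baseline means the compound binds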)
Summary of the method: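 Human PXR binding measured by TR-FRET in a cell-free format, 2 h exposure. Single-concentration duplicates at 25 uM preceded concentration-response retests of actives; endpoint fitted positively relative to DMSO, loss of signal indicating binding.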

[2] = target: human Retinoic Acid Receptor gamma (RARg), RARG (gene 5916) (UniProt P13631); test: ATG_RARg_TRANS: Attagene TRANS-FACTORIAL HepG2 Assay for human Retinoic Acid Receptor gamma (RARg) (AID 2283009; active = hit-call score of the fitted dose curve at least 0.9, where 1 is the maximum)
Summary of the method: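 HepG2 cells transiently transfected with multiplexed reporter units expressing chimeric RARg-GAL4 and GAL4-UAS-driven reporters; 24 h compound exposure. Reporter mRNA quantified by RT-PCR with fluorescent labelling and capillary electrophoresis; gain-of-signal fitted relative to DMSO baseline.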

[3] = BSK_3C_Vis: BioMAP Diversity Plus: 3C Assay for Morphology Visualization (AID 2283025); settings: primary human endothelial cells (HUVEC);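 also: fitted both ways so gain or loss versus DMSO counts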
Summary of the method: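 Human umbilical vein endothelial cells in the 3C system were imaged by light microscopy 24 h after chemical dosing to record cell morphology. Activity was fitted bidirectionally against DMSO as negative control and baseline; the endpoint serves as a background control.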

[4] = read-out: Transforming growth factor beta 1 (TGFb1), TGFB1 (gene 7040); test: BSK_BE3C_TGFb1: BioMAP Diversity Plus: BE3C Assay for Transforming growth factor beta 1 (TGFb1) Biomarker Activity (AID 2283036); settings: primary human bronchial epithelial cells; actives raise or lower the signal
Summary of the method: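 Human primary bronchial epithelial cells (BE3C system) were dosed with chemical and TGF-b1 levels measured by ELISA at 24 h. Activity was fitted bidirectionally relative to DMSO negative control as baseline.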

[5] = read-out: Transforming growth factor beta 1 (TGFb1), TGFB1 (gene 7040); test: BSK_KF3CT_TGFb1: BioMAP Diversity Plus: KF3CT Assay for Transforming growth factor beta 1 (TGFb1) Biomarker Activity (AID 2283072); settings: primary human keratinocytes with fibroblasts; actives raise or lower the signal
Summary of the method: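 Human keratinocyte plus foreskin fibroblast primary co-culture, dosed with chemical for 24 h. TGF-b1 quantified by ELISA. Activity fitted bidirectionally against DMSO negative control as baseline.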

[6] = STM_H9_NormalizedViability: Cytotoxicity Assessment at 120 hours in the Stemina devTOX quickPredict H9 human embryonic stem cell (hESC)-based Assay (AID 2283784; active = hit-call score of the fitted dose curve at least 0.9, where 1 is the maximum)
Summary of the method: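 Undifferentiated H9 hESCs kept pluripotent were exposed to compound, with media and chemical replaced every 24h. CellTiter-Fluor protease-substrate fluorescence was background-corrected and normalized per plate to the 0.1% DMSO vehicle; signal loss indicates reduced viability.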

[7] = IUF_NPC1b_proliferation_BrdU_72hr: Leibniz Research Institute for Environmental Medicine (IUF) 72-hour Neural Progenitor Cell Bromodeoxyuridine (BrdU) Proliferation Assay (NPC1b) (AID 2284207)
Summary of the method: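 Proliferation of primary human neural progenitor cells: 72 h compound treatment at 37C, 5% CO2, pH 7.2-7.6, in EGF/FGF-containing medium. Readout is BrdU uptake (last 16 h) by chemiluminescent ELISA, normalised to DMSO.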

[8] = IUF_NPC1a_proliferation_area_72hr: Leibniz Research Institute for Environmental Medicine (IUF) 72-hour Neural Progenitor Cell Proliferation Area Assay (NPC1a) (AID 2284208)
Summary of the method: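 Proliferation read as increase in sphere area by phase-contrast imaging over 72 h continuous compound exposure (no renewal) of hNPC spheres grown with EGF/FGF at 37C, 5% CO2. Growth-factor withdrawal served as positive control; DMSO as baseline.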

[9] = IUF_NPC1_viability_72hr: Viability Assessment at 72 hours in the Leibniz Research Institute for Environmental Medicine (IUF) Neural Progenitor Cell Proliferation Assay (NPC1) (AID 2284209)
Summary of the method: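 Human fetal-cortex neural progenitor spheres (0.25–0.35 mm, one per well) grown in EGF/FGF proliferation medium at 37C, pH 7.2-7.6, exposed 72 h without renewal; viability read as alamar blue resazurin-to-resorufin fluorescence relative to DMSO.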

[10] = IUF_NPC2c_oligodendrocyte_migration_120hr: Leibniz Research Institute for Environmental Medicine (IUF) 120-hour Neural Progenitor Cell Migration Assay for Oligodendrocyte Migration (NPC2c) (AID 2284297);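 also: O4-positive oligodendrocyte migration distance divided by radial glia migration distance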
Summary of the method: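 Exposure runs 5 days from differentiation onset at 37C, seven concentrations plus solvent control, DMSO at most 0.1%, applied to primary hNPC spheres on laminin. After fixation, O4 immunostaining gives oligodendrocyte distance from the sphere core, relative to radial glia migration.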

[11] = IUF_NPC2a_radial_glia_migration_120hr: Leibniz Research Institute for Environmental Medicine (IUF) 120-hour Neural Progenitor Cell Migration Assay for Radial Glia Migration (NPC2a) (AID 2284298)
Summary of the method: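 Migration distance in um, sphere core edge to migration-area edge, derived by nuclei-density algorithm from Hoechst images after 120 h compound exposure. Primary hNPC spheres differentiated on poly-D-lysine/laminin in N2 medium, 37C; medium half-replaced day 3.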

[12] = IUF_NPC2a_radial_glia_migration_72hr: Leibniz Research Institute for Environmental Medicine (IUF) 72-hour Neural Progenitor Cell Migration Assay for Radial Glia Migration (NPC2a) (AID 2284299)
Summary of the method: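 Human fetal cortex (GW 16-19) neural progenitor spheres, 0.3 mm, plated on poly-D-lysine/laminin in N2 differentiation medium with compound from day 0. Radial glia migration distance (um, sphere core edge to migration edge) measured manually in four directions on 72 h brightfield images; well mean used.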

[13] = IUF_NPC2b_neuronal_migration_120hr: Leibniz Research Institute for Environmental Medicine (IUF) 120-hour Neural Progenitor Cell Migration Assay for Neuron Migration (NPC2b) (AID 2284300)
Summary of the method: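 TUBB3-positive neurons are imaged after 120 h of differentiation, and their mean distance from the sphere edge is normalised to radial glia migration. Single 0.3 mm fetal hNPC spheres on poly-D-lysine/laminin received 7 compound concentrations, ≤0.1% DMSO, refreshed at day 3.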

[14] = IUF_NPC3_neuronal_differentiation_120hr: Leibniz Research Institute for Environmental Medicine (IUF) 120-hour Neuronal Differentiation Assay (NPC3) (AID 2284301)
Summary of the method: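 Single 0.3 mm neurospheres from human fetal cortex were plated in differentiation medium containing test compound. Medium was half-replaced on day 3. After 120 h cells were fixed, immunostained and imaged, and neuronal fraction was scored against DMSO control.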

[15] = IUF_NPC4_neurite_length_120hr: Leibniz Research Institute for Environmental Medicine (IUF) 120-hour Neuronal Morphology Assay for Neurite Length (NPC4) (AID 2284302)
Summary of the method: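 Read-out is mean neurite length in µm of TUBB3-positive neurons, skeletonized from high-content fluorescence images after 120 h. Single 0.3 mm primary human neural progenitor spheres differentiated on poly-D-lysine/laminin under continuous compound exposure; DMSO was baseline.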

[16] = IUF_NPC4_neurite_area_120hr: Leibniz Research Institute for Environmental Medicine (IUF) 120-hour Neuronal Morphology Assay for Neurite Area (NPC4) (AID 2284305; active = hit-call score of the fitted dose curve at least 0.9, where 1 is the maximum)
Summary of the method: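 Neurite area is read out as the mean pixel area, excluding nuclei, of skeletonized TUBB3-positive neurons imaged after 120 h. Primary human neural progenitor spheres differentiated on poly-D-lysine/laminin with compound present from day 0. Activity was referenced to DMSO controls.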

[17] = IUF_NPC2-5_cytotoxicity_72hr: Cytotoxicity Assessment at 72 hours in the Leibniz Research Institute for Environmental Medicine (IUF) Neural Progenitor Cell Migration and Differentiation Assay for Cytotoxicity (NPC2-5) (AID 2284306; active = hit-call score of the fitted dose curve at least 0.9, where 1 is the maximum;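 also: LDH release into supernatant measured by resorufin fluorescence marking membrane damage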)
Summary of the method: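 Membrane integrity loss was scored from fluorescence (RFU) of resorufin generated by LDH in culture supernatant, 72 h after dosing. Differentiating human progenitor spheres received seven serial compound concentrations alongside a solvent control.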

[18] = IUF_NPC2-5_cytotoxicity_120hr: Cytotoxicity Assessment at 120 hours in the Leibniz Research Institute for Environmental Medicine (IUF) Neural Progenitor Cell Migration and Differentiation Assay (NPC2-5) (AID 2284307; active = hit-call score of the fitted dose curve at least 0.9, where 1 is the maximum;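 also: LDH released into supernatant as membrane damage marker via resorufin fluorescence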)
Summary of the method: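 Membrane-integrity loss measured as LDH activity in medium supernatant via resazurin-to-resorufin fluorescence after 120 h exposure. hNPC spheres from GW 16-19 fetal cortex differentiated on poly-D-lysine/laminin, 37C, medium half-refreshed day 3; seven concentrations, DMSO max 0.1%.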

[19] = IUF_NPC2-5_cell_number_120hr: Cell Number Assessment at 120 hours in the Leibniz Research Institute for Environmental Medicine (IUF) Neural Progenitor Cell Migration and Differentiation Assay (NPC2-5) (AID 2284308);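 also: count of Hoechst-stained nuclei in migration zone around plated human neural progenitor spheres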
Summary of the method: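 Counting of all Hoechst-stained nuclei in the migration area at 120 h, versus DMSO control. Primary hNPC spheres differentiated on poly-D-lysine/laminin in N2 medium at 37C, dosed from day 0 (7 concentrations, DMSO ≤0.1%), half-refed day 3.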

THRB (gene 7068) = THRB (gene 7068) (UniProt P10828); test: TOX21_TRB_COA_Antagonist_Followup_ratio: Tox21 Thyroid Hormone Receptor beta Antagonism through Coactivator Recruitment Follow-Up Assay, Ratio (AID 2283967; active = hit-call score of the fitted dose curve at least 0.9, where 1 is the maximum)
Summary of the method: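 Test compound was incubated with 5.0 nM GST-TRβ LBD in 0.10% BSA. Then 200 nM fluorescein-SRC-2 peptide and 2 nM terbium anti-GST antibody were added. TR-FRET (520:495 nm) was measured and normalized to DMSO and T3 controls.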

Measured: AC50

THRB (gene 7068), sequence (P10828 whole entry, looked up, the tested form may be a part): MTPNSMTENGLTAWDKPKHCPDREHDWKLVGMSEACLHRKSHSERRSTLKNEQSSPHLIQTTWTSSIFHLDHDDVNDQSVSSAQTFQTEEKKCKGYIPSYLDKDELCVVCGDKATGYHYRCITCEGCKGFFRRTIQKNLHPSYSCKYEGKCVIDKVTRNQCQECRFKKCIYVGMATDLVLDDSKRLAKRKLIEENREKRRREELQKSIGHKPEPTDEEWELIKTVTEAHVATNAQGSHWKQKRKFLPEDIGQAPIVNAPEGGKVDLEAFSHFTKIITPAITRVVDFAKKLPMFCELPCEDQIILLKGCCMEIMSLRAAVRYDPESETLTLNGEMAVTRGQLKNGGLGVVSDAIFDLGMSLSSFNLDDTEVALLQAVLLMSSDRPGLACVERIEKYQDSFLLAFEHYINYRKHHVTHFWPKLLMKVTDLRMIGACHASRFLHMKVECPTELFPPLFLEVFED
human Retinoic Acid Receptor gamma (RARg), RARG (gene 5916), sequence (P13631 whole entry, looked up, the tested form may be a part): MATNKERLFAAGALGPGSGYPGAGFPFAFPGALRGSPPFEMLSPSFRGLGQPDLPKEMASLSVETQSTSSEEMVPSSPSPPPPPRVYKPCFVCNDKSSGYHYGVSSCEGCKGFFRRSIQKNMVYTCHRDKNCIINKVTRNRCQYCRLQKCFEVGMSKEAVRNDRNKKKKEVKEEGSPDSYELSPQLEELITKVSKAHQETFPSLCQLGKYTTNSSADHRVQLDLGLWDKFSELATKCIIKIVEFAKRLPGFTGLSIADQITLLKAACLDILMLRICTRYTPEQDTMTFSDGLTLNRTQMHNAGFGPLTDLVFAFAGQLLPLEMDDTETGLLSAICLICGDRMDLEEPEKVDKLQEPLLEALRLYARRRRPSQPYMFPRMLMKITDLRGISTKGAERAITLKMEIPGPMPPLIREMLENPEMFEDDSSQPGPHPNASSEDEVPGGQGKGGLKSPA
Nuclear receptor subfamily 1 group I member 2 (Homo sapiens), sequence (O75469 whole entry, looked up): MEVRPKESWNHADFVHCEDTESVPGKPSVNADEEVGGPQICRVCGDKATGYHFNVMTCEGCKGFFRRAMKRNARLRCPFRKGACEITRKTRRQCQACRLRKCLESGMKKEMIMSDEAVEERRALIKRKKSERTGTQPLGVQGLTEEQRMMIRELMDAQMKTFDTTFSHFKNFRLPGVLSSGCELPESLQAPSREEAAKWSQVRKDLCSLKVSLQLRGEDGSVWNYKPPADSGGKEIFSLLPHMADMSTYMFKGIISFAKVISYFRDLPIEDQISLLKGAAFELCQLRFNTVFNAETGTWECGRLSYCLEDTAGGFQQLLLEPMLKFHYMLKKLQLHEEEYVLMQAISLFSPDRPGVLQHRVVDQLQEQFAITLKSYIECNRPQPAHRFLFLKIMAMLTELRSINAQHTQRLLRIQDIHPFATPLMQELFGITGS

Nc1ccc(S(=O)(=O)Nc2cnc3ccccc3n2)cc1
inactive: [1]

O=C(C1CCCCC1)N1CC(=O)N2CCc3ccccc3C2C1 (stereo unspecified)
inactive: [2]

Oc1cccc2ccccc12
active: [9] 2440 nM | [18] 216 nM
not listed: [1] | [2] | THRB (gene 7068)
inactive: all other assays above

O=C(CCCCCCC(=O)Nc1ccccc1)NO
inactive: THRB (gene 7068)

CO[C@H]1C[C@@H]2CC[C@@H](C)[C@@](O)(O2)C(=O)C(=O)N2CCCC[C@H]2C(=O)O[C@H]([C@H](C)C[C@@H]2CC[C@@H](O)[C@H](OC)C2)CC(=O)[C@H](C)/C=C(\C)[C@@H](O)[C@@H](OC)C(=O)[C@H](C)C[C@H](C)\C=C/C=C/C=C/1C
inactive: THRB (gene 7068)
